This is an account of results in publication PMC11062922 (Nature Chemical Biology, 2023).

Parameters in all cases: species or system human, MV4-11 + K-562 + COLO205 + SK-N-BE2 + OVCAR-8
The test system of one assay is MAP3K11. The following applies: read-out: apparent Kd, n = 1.
The next assay has as its system PRKCA. The following applies: read-out: apparent Kd, n = 1.
The next assay concerns ACVR1B. The following applies: read-out: apparent Kd; compound concentrations:100 nM and 1000 nM (sheet 'Samples'); n = 1.
Another assay deals with CIT. The note with it: read-out: apparent Kd; compound concentrations:100 nM and 1000 nM (sheet 'Samples'); n = 1.
Another assay deals with ABL1. The note with it: read-out: apparent Kd, n = 1.
The next assay relates to ABL2. The note with it: read-out: apparent Kd, n = 1.
Another assay relates to BTK. The note with it: read-out: apparent Kd, n = 1.
The subject of another assay is CDC42BPB. The following applies: read-out: apparent Kd, n = 1.
The next assay concerns EPHB1. The following applies: read-out: apparent Kd, n = 1.
The next assay has as its system LCK. The note with it: read-out: apparent Kd, n = 1.
Another assay relates to PAK6. The following applies: read-out: apparent Kd, n = 1.
In the next assay the test system is PKN2. The following applies: read-out: apparent Kd; compound concentrations:100 nM and 1000 nM (sheet 'Samples'); n = 1.
The test system of the next assay is MAPK14. The note with it: read-out: apparent Kd, n = 1.
For a further assay, the system named is PTK6. The following applies: read-out: apparent Kd, n = 1.
A further assay has as its system RPS6KA3. The following applies: read-out: apparent Kd, n = 1.
A further assay relates to AURKB. The note with it: read-out: apparent Kd, compound concentrations: 100 nM and 1000 nM (sheet 'Samples'), n = 1.
For the next assay, the system named is NUAK2. The following applies: read-out: apparent Kd, compound concentrations: 100 nM and 1000 nM (sheet 'Samples'), n = 1.
For the next assay, the system named is RPS6KB1. The note with it: read-out: apparent Kd, compound concentrations: 100 nM and 1000 nM (sheet 'Samples'), n = 1.
Where [1] appears, read: compound concentrations:100 nM and 1000 nM (sheet 'Samples').

Read-outs that look alike come from different tables or passages of the source.

`Cc1cccc(Nc2nc(N[C@H]3CCCC[C@H]3N)ncc2C(N)=O)c1.Cl` [GSK986310C]: the results for the potency estimated from few doses in the assay on MAP3K11 (setting [1]) and in the assay with PRKCA (setting [1]) were 1800 nM and 1130 nM, respectively.

Take `Cc1cccc(-c2nc(Nc3ccncc3)c3sccc3n2)n1` [GW869641X]: the potency estimated from few doses with ACVR1B was 0.703 nM; with CIT, 1100 nM.

Consider `NCCNS(=O)(=O)c1ccc(-c2ccnc3[nH]ccc23)cc1` [GSK977617A], for which the potency estimated from few doses was 681 nM in the assay with ABL1 (setting [1]); 277 nM in the assay on ABL2 (setting [1]); 642 nM with BTK (setting [1]); 1700 nM with CDC42BPB (setting [1]); 463 nM with EPHB1 (setting [1]); 515 nM with LCK (setting [1]). Moreover, the potency estimated from few doses was 1370 nM in the assay with MAP3K11 (setting [1]), 1310 nM with PAK6 (setting [1]), 1190 nM in the assay with PKN2 and 1270 nM with PRKCA (setting [1]).

Take `CCOC(=O)N1CCC(n2cnc(-c3ccc(F)cc3)c2-c2ccnc(N)n2)CC1` [SB-219952]: the potency estimated from few doses in the assay on ABL1 (compound concentrations: 100 nM and 1000 nM (sheet 'Samples'), CATDS: 8.9388068544210691E-3) is 1180 nM; in the assay on ABL2 (compound concentrations: 100 nM and 1000 nM (sheet 'Samples'), CATDS: 1.2118968768927599E-2) it was 552 nM; in the assay on BTK (compound concentrations: 100 nM and 1000 nM (sheet 'Samples'), CATDS: 1.0743585683712699E-2), 726 nM; in the assay on EPHB1 (compound concentrations: 100 nM and 1000 nM (sheet 'Samples'), CATDS: 1.10661154917942E-2), 677 nM; in the assay on LCK (compound concentrations: 100 nM and 1000 nM (sheet 'Samples'), CATDS: 1.05022707080212E-2), 767 nM; in the assay with MAP3K11 (compound concentrations: 100 nM and 1000 nM (sheet 'Samples'), CATDS: 1.0131438391308501E-2), 838 nM. The potency estimated from few doses in the assay on MAPK14 (compound concentrations: 100 nM and 1000 nM (sheet 'Samples'), CATDS: 3.3048485919856201E-2) was 97.1 nM; with PTK6 (compound concentrations: 100 nM and 1000 nM (sheet 'Samples'), CATDS: 1.0027639490301001E-2), 861 nM; in the assay with RPS6KA3 (compound concentrations: 100 nM and 1000 nM (sheet 'Samples'), CATDS: 7.9232054284878294E-3), 1760 nM.

Turning to `COc1ccc(Nc2ncc(C#N)c(Nc3ccccc3C(N)=O)n2)cc1N1CCN(C)CC1.Cl` [GSK1558669A], the potency estimated from few doses with ABL1 (compound concentrations: 100 nM and 1000 nM (sheet 'Samples'), CATDS: 1.2086196789939699E-2) is 112 nM; in the assay with ABL2 (compound concentrations: 100 nM and 1000 nM (sheet 'Samples'), CATDS: 8.4087803089845196E-3) it was 334 nM; in the assay on AURKB (CATDS: 1.8083134151289901E-2) it was 45.1 nM; in the assay with BTK (compound concentrations: 100 nM and 1000 nM (sheet 'Samples'), CATDS: 6.7250041234510503E-3), 871 nM; in the assay on LCK (compound concentrations: 100 nM and 1000 nM (sheet 'Samples'), CATDS: 1.44418733031309E-2), 72.7 nM; in the assay on MAP3K11 (compound concentrations: 100 nM and 1000 nM (sheet 'Samples'), CATDS: 2.8050644020512099E-2), 20.5 nM. For the same compound, the potency estimated from few doses with NUAK2 (CATDS: 2.1181549202491899E-2) is 33.3 nM; in the assay on PRKCA (compound concentrations: 100 nM and 1000 nM (sheet 'Samples'), CATDS: 6.3313527827085804E-3), 1220 nM; in the assay on PTK6 (compound concentrations: 100 nM and 1000 nM (sheet 'Samples'), CATDS: 1.8195014804837699E-2) it was 44.6 nM; with RPS6KA3 (compound concentrations: 100 nM and 1000 nM (sheet 'Samples'), CATDS: 1.2141837427484699E-2) it was 110 nM; in the assay on RPS6KB1 (CATDS: 6.0370811384274602E-3), 1680 nM.

Consider `CN(c1ccc(NC(=O)Nc2cccc(Cl)c2)cc1)c1ccnc(N)n1.Cl` [GW830707A], for which the potency estimated from few doses in the assay with ABL1 (compound concentrations: 100 nM and 1000 nM (sheet 'Samples'), CATDS: 1.69612830125371E-2) was 90.3 nM; in the assay on ABL2 (compound concentrations: 100 nM and 1000 nM (sheet 'Samples'), CATDS: 3.1249349132144801E-2), 18.9 nM; with AURKB (CATDS: 1.11325754696811E-2) it was 1010 nM; in the assay with BTK (compound concentrations: 100 nM and 1000 nM (sheet 'Samples'), CATDS: 1.93862363831281E-2) it was 58.1 nM; in the assay on CDC42BPB (compound concentrations: 100 nM and 1000 nM (sheet 'Samples'), CATDS: 1.55962433330884E-2), 126 nM; in the assay with EPHB1 (compound concentrations: 100 nM and 1000 nM (sheet 'Samples'), CATDS: 2.4630351484746099E-2) it was 31.2 nM. The potency estimated from few doses was 788 nM with LCK (compound concentrations: 100 nM and 1000 nM (sheet 'Samples'), CATDS: 1.1469376819807401E-2); 1270 nM in the assay on NUAK2 (CATDS: 1.08459098062964E-2); 1390 nM in the assay with PAK6 (compound concentrations: 100 nM and 1000 nM (sheet 'Samples'), CATDS: 1.07398015427933E-2); 1160 nM with RPS6KB1 (CATDS: 1.09553659906664E-2).

Regarding `Cl.ON=C1CCc2cc(-c3nc(C4CCNCC4)[nH]c3-c3ccncc3)ccc21` [SB-614067-R], the potency estimated from few doses in the assay on ACVR1B is 846 nM; in the assay with MAPK14 (setting [1]), 1160 nM.

On to `Cl.Cl.NCC(C(=O)Nc1cc(Br)c(-c2ccnc3[nH]ccc23)s1)c1ccccc1.NCC(C(=O)Nc1cc(Br)c(-c2ccnc3[nH]ccc23)s1)c1ccccc1` (stereo not shown) [GSK1269851A], for which the potency estimated from few doses in the assay with ABL1 (setting [1]) was 1040 nM; in the assay with ABL2 (setting [1]), 433 nM; with BTK (setting [1]), 638 nM; with EPHB1 (setting [1]), 331 nM; with LCK (setting [1]), 519 nM; in the assay on MAP3K11 (setting [1]), 2030 nM. Moreover, the potency estimated from few doses was 710 nM with PAK6 (setting [1]), 1450 nM in the assay with PTK6 (setting [1]) and 1840 nM in the assay with RPS6KA3 (setting [1]).
